Source: PubChem BioAssay (EPA / NIEHS)
Several values for one entry are separate records, joined by “and”; a condition that tells them apart may be missing. Equal values may be shown once. Results filed as inconclusive are left out. The source holds several records for some structures; these can differ, active in one and inactive in another. Activity calls are given as the source filed them. How the source made its calls, unless noted: active means hit-call score of the fitted dose curve at least 0.9, where 1 is the maximum; inactive means score below 0.9.

Columns and labels:
[1] = read-out: Collagen I, COL1A1 (gene 1277); assay: BSK_MyoF_CollagenI: BioMAP Diversity Plus: MyoF Assay for Collagen I Biomarker Activity (AID 2284238); settings: primary human lung fibroblasts
Outline: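 Measured by ELISA: Collagen I from human lung fibroblasts 24 h after compound addition, analysed for signal gain with DMSO as baseline; overt toxicity read from SRB staining of parallel cultures at the same time.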

[2] = read-out: Collagen III, COL3A1 (gene 1281); assay: BSK_MyoF_CollagenIII: BioMAP Diversity Plus: MyoF Assay for Collagen III Biomarker Activity (AID 2284239); settings: primary human lung fibroblasts
Outline: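 Multiplexed cell assay in lung fibroblasts, harvested at 24 h post-dose. Collagen III detected by ELISA, with positive-direction fitting relative to DMSO vehicle.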

[3] = read-out: Interleukin 17F (IL17F), IL17F (gene 112744); assay: BSK_BT_xIL17F: BioMAP Diversity Plus: BT Assay for Interleukin 17F (IL17F) Biomarker Activity (AID 2284243); settings: primary human B cells with PBMC
Outline: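 Luminex readout of IL-17F secretion, 24 h; cells: human B cells with PBMC; positive-direction analysis, DMSO control.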

[4] = read-out: Actin alpha 1 (ACTA1), ACTA1 (gene 58); assay: BSK_MyoF_ACTA1: BioMAP Diversity Plus: MyoF Assay for Actin alpha 1 (ACTA1) Biomarker Activity (AID 2284244); settings: primary human lung fibroblasts
Outline: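 Human lung fibroblast (MyoF system) cultures dosed with test chemical; alpha-SMA measured by ELISA 24 h after dosing, normalized to DMSO control. Cytotoxicity tracked in parallel cultures by SRB total-protein staining.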

[5] = read-out: Interleukin 2 (IL2), IL2 (gene 3558); assay: BSK_BT_xIL2: BioMAP Diversity Plus: BT Assay for Interleukin 2 (IL2) Biomarker Activity (AID 2284245); settings: primary human B cells with PBMC
Outline: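 Human B cell plus PBMC co-culture, 24 h after chemical dosing; secreted IL-2 quantified by Luminex xMAP multiplex, fitted for signal gain against DMSO baseline.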

[6] = read-out: Basic fibroblast growth factor (bFGF), FGF2 (gene 2247); assay: BSK_MyoF_bFGF: BioMAP Diversity Plus: MyoF Assay for Basic fibroblast growth factor (bFGF) Biomarker Activity (AID 2284246); settings: primary human lung fibroblasts
Outline: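 Human lung fibroblast cultures were dosed and measured 24 h later in 96-well format. bFGF biomarker levels quantified by ELISA, with activity fitted in the positive direction against DMSO.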

[7] = read-out: Collagen IV, COL4A1 (gene 1282); assay: BSK_MyoF_CollagenIV: BioMAP Diversity Plus: MyoF Assay for Collagen IV Biomarker Activity (AID 2284247); settings: primary human lung fibroblasts
Outline: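 Primary human lung fibroblasts (MyoF system) dosed 24 h; Collagen IV measured by ELISA. Activity fitted in positive direction against DMSO; cytotoxicity tracked by SRB total-protein staining in parallel cultures.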

[8] = CCTE_Mundy_HCI_Cortical_NOG_NeuronCount: CCTE's Neurite Outgrowth Assay in rat cortical cells for Neuron Count, Mundy Lab (AID 2284236; active means hit-call score of the fitted dose curve at least 0.9, where 1 is the maximum;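 further: neurons counted by imaging betaIII-tubulin and Hoechst stained cortical cells; cells exposed to compound for about 48 hours before fixation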)
Outline: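 Read-out: neuron number by high-content imaging of betaIII-tubulin (Alexa Fluor-488) and Hoechst-labelled rat primary cortical cells.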

[9] = CCTE_Mundy_HCI_Cortical_NOG_BPCount: CCTE's Neurite Outgrowth Assay in rat cortical cells for Branch Point Count, Mundy Lab (AID 2284237);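 on AC50: branch points counted about two days after chemical exposure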
Outline: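 Measured 50.33 h after dosing, this morphology endpoint uses rat primary cortical cultures labelled for betaIII-tubulin. Branch points are quantified by high-content imaging, with DMSO as negative control and baseline.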

[10] = CCTE_Mundy_HCI_hNP1_Casp3_7: CCTE's Caspase-Glo 3/7 Assay in human neuroprogenitor cells for Apoptosis, Mundy Lab (AID 2284240)
Outline: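 Apoptosis is scored by activated caspase-3/7 luminescence in WA09-derived neural progenitor cells, measured 26.5 h after chemical dosing. Values represent gain of signal relative to DMSO vehicle.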

[11] = read-out: Monokine induced gamma interferon (MIG), CXCL9 (gene 4283); assay: BSK_KF3CT_MIG: BioMAP Diversity Plus: KF3CT Assay for Monokine induced gamma interferon (MIG) Biomarker Activity (AID 2284248); settings: primary human keratinocytes with fibroblasts
Outline: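 MIG in dosed human skin co-cultures was measured by ELISA at 24 h, relative to DMSO.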

[12] = read-out: Vascular cell adhesion molecule 1 (VCAM1), VCAM1 (gene 7412); assay: BSK_BF4T_VCAM1: BioMAP Diversity Plus: BF4T Assay for Vascular cell adhesion molecule 1 (VCAM1) Biomarker Activity (AID 2284249); settings: primary human bronchial epithelial cells with fibroblasts
Outline: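 Human bronchial epithelial cell and dermal fibroblast co-culture exposed 24 h. VCAM-1 measured by ELISA; parallel SRB total-protein staining for cytotoxicity. Fitted in positive direction relative to DMSO.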

[13] = read-out: Collagen I, COL1A1 (gene 1277); assay: BSK_hDFCGF_CollagenI: BioMAP Diversity Plus: hDFCGF Assay for Collagen I Biomarker Activity (AID 2284250); settings: primary human foreskin fibroblasts
Outline: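 Primary human foreskin fibroblasts exposed to chemical for 24 h; Collagen I levels measured by ELISA. Cytotoxicity checked by SRB total-protein staining in parallel cultures.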

[14] = read-out: Interferon-inducible T-cell alpha chemoattractant (ITAC), CXCL11 (gene 6373); assay: BSK_hDFCGF_ITAC: BioMAP Diversity Plus: hDFCGF Assay for Interferon-inducible T-cell alpha chemoattractant (ITAC) Biomarker Activity (AID 2284251); settings: primary human foreskin fibroblasts
Outline: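 Fibroblasts (human foreskin, primary) are treated with chemical, cultured 24 h, then assayed for I-TAC by ELISA. Overt toxicity is checked in parallel cultures by sulforhodamine B staining of total protein at the same time point.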

[15] = read-out: Plasminogen activator inhibitor-1 (PAI1), SERPINE1 (gene 5054); assay: BSK_KF3CT_PAI1: BioMAP Diversity Plus: KF3CT Assay for Plasminogen activator inhibitor-1 (PAI1) Biomarker Activity (AID 2284252); settings: primary human keratinocytes with fibroblasts
Outline: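 Human keratinocyte/foreskin fibroblast co-culture dosed for 24 h; PAI-1 measured by ELISA, fitted in positive direction against DMSO baseline. Parallel SRB total-protein staining (0.1% SRB, 560 nm) assesses overt cytotoxicity.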

[16] = read-out: Monocyte Chemoattractant Protein-1 (MCP1), CCL2 (gene 6347); assay: BSK_IMphg_MCP1: BioMAP Diversity Plus: IMphg Assay for Monocyte Chemoattractant Protein-1 (MCP1) Biomarker Activity (AID 2284253); settings: primary human endothelial cells with macrophages
Outline: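 Human venular endothelial cells co-cultured with macrophages; MCP-1 measured by ELISA 24 hours post-dose and fitted against DMSO. Cytotoxicity monitored by SRB total-protein staining in parallel cultures.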

[17] = CCTE_Mundy_HCI_Cortical_Synap_Neur_Matur_NeuronCount: CCTE's Synaptogenesis and Neurite Maturation Assay in rat cortical cells for Neuron Count, Mundy Lab (AID 2284242; active means hit-call score of the fitted dose curve at least 0.9, where 1 is the maximum;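 on AC50: hits reduce neuron count versus DMSO baseline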)
Outline: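 Rat primary cortical cells, AraC added at DIV 5, dosed with media change from DIV 7 to DIV 12. Fixed, Hoechst-stained and immunolabelled for MAP2 and synaptophysin; neuron number counted by high-content imaging, loss fitted versus DMSO.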

[18] = UKN2_HCS_IMR90_cell_viability: Viability Assessment in the University of Konstanz (UKN) Leist Lab Neural Crest Cell Migration Assay in human induced IMR90 Pluripotent Stem Cells (UKN2) (AID 2284233);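 further: viability of neural crest cells differentiated from IMR90 iPSC measured by calcein-AM fluorescence imaging; cells exposed to compound for 24 h after a 24 h migration phase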
Outline: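 Human IMR90-derived neural crest cells were allowed to migrate for 24 h into a cell-free zone, then exposed to test chemicals for 24 h. Calcein-AM and Hoechst staining with high-content imaging gave viability, analysed against DMSO baseline.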

[19] = TAMU_HCS_1.5hr_SingleDonor1434_Cytotoxicity: Cytotoxicity Assessment using High-content Screening (HCS) Fluorescent Imaging for the Texas A&M University (TAMU) 1.5-hr Human Induced Pluripotent Stem Cell (iPSC)-derived Cardiotoxicity Assay (AID 2284234; active means hit-call score of the fitted dose curve at least 0.9, where 1 is the maximum)
Outline: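 Human iPSC-derived cardiomyocytes dosed at 0.2, 1, 10, 100 uM final (0.5% DMSO) for 90 min at 37 C. Hoechst 33342-stained nuclei counted by 10x high-content imaging; POD is EC10, a 10% drop in total cell count versus DMSO.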

[20] = TAMU_PeakParms_SingleDonor1434_QT: Texas A&M University (TAMU) 1.5-hr Human Induced Pluripotent Stem Cell (iPSC)-derived Cardiomyocytes Calcium (Ca+2) Flux Assay for Cardiotoxicity: QT (decay-rise ratio) (AID 2284235; active means hit-call score of the fitted dose curve at least 0.9, where 1 is the maximum)
Outline: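 iPSC-derived cardiomyocytes (single donor 1434) dosed at 0.2, 1, 10, 100 uM final in 0.5% DMSO, 90 min at 37C. Ca2+ flux fluorescence decay/rise ratio; EC05 (5% increase versus DMSO) as POD, excluding beat-arrest and severe-notch data.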

Measured: AC50

S=P(N1CC1)(N1CC1)N1CC1
inactive: [1] | [2] | [4] | [5] | [6] | [7]
active: [3] 20.9 µM

Cn1cc[nH]c1=S
inactive: [8] | [9] | [10]

OC(O)(C(F)C(O)(O)C(F)(F)F)C(F)(F)F
active: [10] 13.4 µM | [3] 46.7 µM and 30 µM | [5] 40.6 µM and 22.3 µM | [14] 8.03 µM and 15 µM
inactive: [1] | [2] | [4] | [6] | [7] | [11] | [12] | [13] | [15] | [16]

Cc1cccc(O)c1C
inactive: [1] | [2] | [3] | [4] | [5] | [6] | [7]

NNC(=O)c1ccncc1
inactive: [9] | [10] | [17]

NC(=O)N1c2ccccc2C=Cc2ccccc21
inactive: [18] | [8] | [9] | [10]

C[C@]12C=CC(=O)C=C1CC[C@H]1[C@@H]3C[C@@H](O)[C@](O)(C(=O)CO)[C@@]3(C)C[C@H](O)[C@@]12F
active: [8] 23.6 µM | [9] 20.1 µM | [10] 23 µM | [17] 3.75 µM

OCCC(F)(F)C(F)(F)C(F)(F)C(F)(F)F
inactive: [1] | [2] | [3] | [4] | [5] | [6] | [7] | [11] | [12] | [13] | [14] | [15] | [16]

OCc1c[nH]c2ccccc12
active: [5] 1.81 µM
inactive: [1] | [2] | [3] | [4] | [6] | [7]

C[Si](C)(C)C(F)(F)C(F)(F)C(F)(F)F
inactive: [1] | [2] | [3] | [4] | [5] | [6] | [7] | [11] | [12] | [13] | [14] | [15] | [16]

OC[C@H]1O[C@@](CO)(O[C@H]2O[C@H](CO)[C@@H](O)[C@H](O)[C@H]2O)[C@@H](O)[C@@H]1O
inactive: [19]

COc1cc2c(c(OC)c1OC)-c1ccc(OC)c(=O)cc1[C@@H](NC(C)=O)CC2
inactive: [20]
active: [8] 0.0535 µM | [9] 0.00988 µM | [10] 0.0228 µM | [17] 0.0339 µM

CCN(CC)C(=S)SSC(=S)N(CC)CC
active: [19] 50 µM

NCC(F)(F)C(F)(F)C(F)(F)C(F)(F)F
inactive: [1] | [2] | [3] | [4] | [5] | [6] | [7] | [11] | [12] | [13] | [14] | [15] | [16]

OC(Cn1cncn1)(Cn1cncn1)c1ccc(F)cc1F
inactive: [9] | [10]

FC(F)(F)C(F)(F)C(F)(F)C(F)(F)C(F)(F)C(F)(F)I
inactive: [10] | [3] | [5] | [6] | [11] | [12] | [13] | [14] | [15] | [16]
active: [1] 33.1 µM and 39.4 µM | [2] 30 µM | [4] 17.8 µM and 30 µM | [7] 51.3 µM and 47.7 µM | [14] 47.4 µM

FC(F)=C(F)C(F)(F)C(F)(F)C(F)(F)C(F)(F)C(F)(F)C(F)(F)F
inactive: [1] | [2] | [10] | [3] | [4] | [5] | [6] | [7] | [11] | [12] | [13] | [14] | [15] | [16]

FC(F)(F)COC(OCC(F)(F)F)OCC(F)(F)F
inactive: [1] | [2] | [3] | [4] | [5] | [6] | [7] | [11] | [12] | [13] | [14] | [15] | [16]

Nc1ccn([C@@H]2O[C@H](CO)[C@@H](O)[C@@H]2O)c(=O)n1
inactive: [18]
active: [8] 1.58 µM and 2.33 µM | [9] 11.9 µM and 3 µM | [10] 29 nM and 290 nM | [17] 4.39 µM and 3.57 µM

O=C(Cl)C(F)(F)C(F)(F)C(F)(F)C(=O)Cl
inactive: [1] | [2] | [10] | [3] | [4] | [5] | [6] | [7] | [11] | [12] | [13] | [14] | [15] | [16]

CCCC(CCC)C(=O)O
active: [10] 1500 µM
inactive: [18] | [20] | [9] | [17]

FC(F)C(F)(F)COCC1CO1 (configuration not stated)
inactive: [1] | [2] | [3] | [4] | [5] | [6] | [7] | [11] | [12] | [13] | [14] | [15] | [16]

O=S(=O)(O)CCC(F)(F)C(F)(F)C(F)(F)C(F)(F)C(F)(F)C(F)(F)F
active: [14] 1.38 µM
inactive: [1] | [2] | [3] | [4] | [5] | [6] | [7] | [11] | [12] | [13] | [14] | [15] | [16]

c1ccc2cc3ccccc3cc2c1
inactive: [8] | [9] | [10]

CC(C)C(=O)Nc1ccc([N+](=O)[O-])c(C(F)(F)F)c1
inactive: [19] | [20]

c1ccc2c(c1)-c1cccc3c1c-2cc1ccccc13
inactive: [19] | [20]
